According to the supplement of paper PMC9492666:
Structures can show the parent of a compound that is named as a salt.

Each compound was assayed on HCC1937 (assay: relative cell viability, compound + erastin, vs DMSO (fraction of DMSO control); higher = less growth inhibition). Details: 72 h.
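Note: viability read by CCK-8 kit in 96-well plates, part of a combination screen pairing lipid-metabolism-targeting compounds with erastin.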

| Structure (SMILES) | relative cell viability |
| --- | --- |
| CC(C)(Oc1ccc(CCNC(=O)c2ccc(Cl)cc2)cc1)C(=O)O [Bezafibrate] + CCOc1ccccc1-n1c(C(C)N2CCN(C(=O)COc3ccc(Cl)cc3)CC2)nc2ccccc2c1=O [erastin] | 0.736 |
| CCCCCCCCCCCCCCCC(=O)NCCO [Palmidrol] + CCOc1ccccc1-n1c(C(C)N2CCN(C(=O)COc3ccc(Cl)cc3)CC2)nc2ccccc2c1=O [erastin] | 0.91 |
| CC1(C)C[C@H]2C3=CC[C@@H]4[C@@]5(C)CC[C@H](O)[C@@](C)(CO)[C@@H]5CC[C@@]4(C)[C@]3(C)C[C@H](O)[C@@]2(CO)[C@@H](O)[C@@H]1O [Gymnemagenin] + CCOc1ccccc1-n1c(C(C)N2CCN(C(=O)COc3ccc(Cl)cc3)CC2)nc2ccccc2c1=O [erastin] | 0.918 |
| O=C(Oc1ccc([N+](=O)[O-])cc1)N1CCC(C(O)(c2ccc3c(c2)OCO3)c2ccc3c(c2)OCO3)CC1 + CCOc1ccccc1-n1c(C(C)N2CCN(C(=O)COc3ccc(Cl)cc3)CC2)nc2ccccc2c1=O [erastin] | 0.556 |
| O=c1cc(-c2ccc(O)c(-c3c(O)cc(O)c4c(=O)cc(-c5ccc(O)cc5)oc34)c2)oc2cc(O)cc(O)c12 [Amentoflavone] + CCOc1ccccc1-n1c(C(C)N2CCN(C(=O)COc3ccc(Cl)cc3)CC2)nc2ccccc2c1=O [erastin] | 0.438 |
| CC1=C(C)C(=O)C(C(CCCCCC(=O)O)c2ccccc2)=C(C)C1=O (stereo not drawn) [Seratrodast] + CCOc1ccccc1-n1c(C(C)N2CCN(C(=O)COc3ccc(Cl)cc3)CC2)nc2ccccc2c1=O [erastin] | 0.851 |
| Cc1cc(C)c(S(=O)(=O)Nc2cccc(C(F)(F)F)c2)c(C)c1 + CCOc1ccccc1-n1c(C(C)N2CCN(C(=O)COc3ccc(Cl)cc3)CC2)nc2ccccc2c1=O [erastin] | 0.922 |
| Cc1cc([N+](=O)[O-])ccc1NS(=O)(=O)c1cc(Cl)ccc1Cl + CCOc1ccccc1-n1c(C(C)N2CCN(C(=O)COc3ccc(Cl)cc3)CC2)nc2ccccc2c1=O [erastin] | 0.585 |
| NC(=O)c1cnccn1 [Pyrazinamide] + CCOc1ccccc1-n1c(C(C)N2CCN(C(=O)COc3ccc(Cl)cc3)CC2)nc2ccccc2c1=O [erastin] | 0.791 |
| CN(C)c1cccc(-c2c3c(=O)n(-c4ccccc4Cl)[nH]c3cc(=O)n2C)c1 + CCOc1ccccc1-n1c(C(C)N2CCN(C(=O)COc3ccc(Cl)cc3)CC2)nc2ccccc2c1=O [erastin] | 0.61 |
| O=C(O)c1cccc(N=Nc2c(O)[nH]c3ccc(S(=O)(=O)NCc4ccc(F)cc4)cc23)c1 + CCOc1ccccc1-n1c(C(C)N2CCN(C(=O)COc3ccc(Cl)cc3)CC2)nc2ccccc2c1=O [erastin] | 0.544 |
| CCCCCCCCCCOc1ccc(C(=O)Nc2cc(C(=O)NCCCC)ccc2SC)cc1 + CCOc1ccccc1-n1c(C(C)N2CCN(C(=O)COc3ccc(Cl)cc3)CC2)nc2ccccc2c1=O [erastin] | 0.739 |
| CC(C)Cc1ccc([C@H](C)C(=O)O)cc1 [Dexibuprofen] + CCOc1ccccc1-n1c(C(C)N2CCN(C(=O)COc3ccc(Cl)cc3)CC2)nc2ccccc2c1=O [erastin] | 0.901 |
| N[C@@H](Cc1c[nH]cn1)C(=O)O [histidine] + CCOc1ccccc1-n1c(C(C)N2CCN(C(=O)COc3ccc(Cl)cc3)CC2)nc2ccccc2c1=O [erastin] | 0.592 |
| O=C(CC(C(=O)O)c1c[nH]c2ccccc12)c1ccc(F)cc1F (stereo not drawn) [Mitochonic acid 5] + CCOc1ccccc1-n1c(C(C)N2CCN(C(=O)COc3ccc(Cl)cc3)CC2)nc2ccccc2c1=O [erastin] | 0.931 |
| COc1ccc2c(=O)c(-c3ccccc3)coc2c1 [7-Methoxyisoflavone] + CCOc1ccccc1-n1c(C(C)N2CCN(C(=O)COc3ccc(Cl)cc3)CC2)nc2ccccc2c1=O [erastin] | 0.443 |
| c1ccc([C@H]2CN3CCSC3=N2)cc1 [Levamisole hydrochloride] + CCOc1ccccc1-n1c(C(C)N2CCN(C(=O)COc3ccc(Cl)cc3)CC2)nc2ccccc2c1=O [erastin] | 0.768 |
| Nn1nnc2ccccc21 [1-Aminobenzotriazole] + CCOc1ccccc1-n1c(C(C)N2CCN(C(=O)COc3ccc(Cl)cc3)CC2)nc2ccccc2c1=O [erastin] | 0.76 |
